Screening data: PubChem BioAssay, several laboratories
In the library only some 0.69% were active in any assay of this set; here they are far more common.
WNV protease inh = blocks West Nile virus NS2B-NS3 protease activity. P06935. WNV NS2B-NS3 protease, fluorogenic substrate Ex360/Em465; stronger effect = lower value. z-score (concentration not given with the values). hit rate 0.18% among 65,000; in the data active means z-score below about -3
Target sequence (P06935 1371-1501 limits assumed): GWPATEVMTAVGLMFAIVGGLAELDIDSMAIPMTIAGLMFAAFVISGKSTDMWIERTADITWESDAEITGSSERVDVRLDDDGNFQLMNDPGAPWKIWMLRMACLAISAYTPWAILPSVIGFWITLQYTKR
Target sequence (P06935 1502-1679 limits assumed): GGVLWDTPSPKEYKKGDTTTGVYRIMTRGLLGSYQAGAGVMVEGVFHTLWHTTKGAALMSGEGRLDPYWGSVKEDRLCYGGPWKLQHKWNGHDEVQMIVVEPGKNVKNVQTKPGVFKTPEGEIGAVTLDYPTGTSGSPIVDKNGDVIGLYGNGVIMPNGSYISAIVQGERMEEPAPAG
FXIIa inh mix = blocks human factor XIIa in pooled compound mixtures; purified FXIIa, fluorogenic substrate; inhibition, % at 5 µM; hit rate 0.2% among 62,000; AID 684
MT1-MMP txn act = MT1-MMP promoter transcription activation; activation factor at 10 µM; HT1080 MT1-MMP promoter luciferase reporter, luminescence, overnight; stronger effect = higher value; AID 750; hit rate 0.16% among 86,000;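 active means activation factor of at least 2 for MT1-MMP transcription at 10 µM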
E coli RNAP = blocks E. coli RNA polymerase transcription; inhibition, %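 (tested at 10 µM)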; fluorescence transcription assay; P0A8V2; hit rate 0.2% among 62,000; in the data active means inhibition above about 20%
MMP-13 inhibitor = blocks human MMP13 activity | P45452 | MMP-13 fTHP FRET cleavage, Mca fluorescence | inhibition, % at 4 µM | hit rate 0.07% among 65,000;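 active means inhibition above the mean of compound-free control plate wells plus 3 SD, cut at about 14% in these data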
FXIa mix inh = blocks human factor XIa in pooled compound mixtures. P03951. purified FXIa, fluorogenic substrate. inhibition, % at 5 µM. hit rate 0.19% among 62,000;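 further: each value is inhibition by a whole ten-compound pool holding the compound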
Of the large screens only hits and unclear results are named; the others gave an inactive call. Unless noted, no stated cut-off is given here; in the data, active means inhibition above about 20% (passing the limit was not always enough); inactive means the rest.

CCC1=C2CC[C@H]3C(=O)N(c4ccccc4)C(=O)[C@H]3[C@H]2[C@@]2(Cc3ccccc3)C(=NCCOC)OC(=O)N2C1=O	none (no result: WNV protease inh, FXIIa inh mix, E coli RNAP, MMP-13 inhibitor, FXIa mix inh)
Cc1c(C(=O)Nc2ccc(Cl)cn2)oc2ccccc12	MT1-MMP txn act 2.1
O=C(CNC(=O)c1cccs1)NCCN1CCN(c2ccccc2F)CC1	FXIa mix inh 20.5 (no result: MT1-MMP txn act)
CCCn1c(SCC(=O)Nc2sc(C)c(C)c2C(=O)OC)nc2c1c(=O)n(C)c(=O)n2C	WNV protease inh -3.84
CC(C)C(=O)Nc1sc2c(c1-c1nc3ccccc3[nH]1)CCCC2	none (no result: WNV protease inh, FXIIa inh mix, E coli RNAP, MMP-13 inhibitor, FXIa mix inh)
Cc1ccc(-c2cc(-c3ccccc3)c3c(N)c(S(C)(=O)=O)sc3n2)cc1	none (no result: WNV protease inh, FXIIa inh mix, E coli RNAP, MMP-13 inhibitor, FXIa mix inh)
Cc1cc(C)cc(-n2c3nc4ccccc4nc3c3c(=O)n(Cc4ccco4)cnc32)c1	none
Cc1nn(-c2ccccc2)c2c1C(c1ccncc1)C(C#N)=C(N)O2 (stereo unspecified)	none
COc1ccc2nc(NC(=O)CSc3nc4cccnc4n3C)sc2c1	WNV protease inh -6.36
Cc1oc2c(CN(C)C)c(O)ccc2c(=O)c1-c1ccc2ccccc2n1	WNV protease inh -3.06
CS(=O)(=O)c1sc2nc(-c3cccs3)cc(-c3ccccc3)c2c1N	MT1-MMP txn act 2.2
COc1ccc(OCc2nn3c(-c4cccc(OC)c4)nnc3s2)cc1	MMP-13 inhibitor 15.7
CCOC(=O)C1CCCN(C(=O)c2cc(Nc3ccc(OC)cc3)nc3ccccc23)C1 (stereo unspecified)	none (no result: WNV protease inh, FXIIa inh mix, E coli RNAP, MMP-13 inhibitor, FXIa mix inh)
CCCn1c(SCC(=O)Nc2nnc(CC)s2)nc2c1c(=O)n(C)c(=O)n2C	none
Cc1csc2ncc(C(=O)NCc3ccc4c(c3)OCO4)c(=O)n12	MMP-13 inhibitor 15.9
C=CCn1c(SCC(=O)NCc2ccc3c(c2)OCO3)nnc1C1COc2ccccc2O1 (stereo unspecified)	FXIa mix inh 33.4
CCc1nnc(NC(=O)c2cnccn2)s1	FXIa mix inh 21.2
COc1ccc(C2=Nn3c(nnc3-c3ccc(OC)cc3)SC2)cc1	WNV protease inh -9.62
CCOc1ccc(-n2c3nc4ccccc4nc3c3c(=O)n(Cc4ccco4)cnc32)cc1	E coli RNAP 22.2
COc1ccc(S(=O)(=O)N2CCC(NC(=O)Nc3ccc(C)cc3)CC2)cc1	FXIIa inh mix 22.2
CCC1=C(C)N(CCCC(=O)O)C(=O)NC1c1cccc(Cl)c1Cl (stereo unspecified)	none (no result: WNV protease inh, FXIIa inh mix, E coli RNAP, MMP-13 inhibitor, FXIa mix inh)
Cc1oc2c(O)c(O)ccc2c(=O)c1-c1ccccc1	none (no result: MT1-MMP txn act)
COc1ccc(-n2c(CNC(=O)c3ccc(S(=O)(=O)N4CCCC4)cc3)n[nH]c2=S)cc1	FXIIa inh mix 21.9 (no result: MT1-MMP txn act)
Cc1ccc(NC(=O)NC2CCN(S(=O)(=O)c3ccc(F)cc3)CC2)cc1	none (no result: WNV protease inh, FXIIa inh mix, E coli RNAP, MMP-13 inhibitor, FXIa mix inh)
COc1ccc2nc(NC(=O)CSc3ccccc3)sc2c1	none (no result: WNV protease inh, FXIIa inh mix, E coli RNAP, MMP-13 inhibitor, FXIa mix inh)
O=C(NCCN1CCN(C(=O)c2cccs2)CC1)c1cccs1	none
CCCn1c(SCC(=O)Nc2nc3c(s2)CCCC3)nc2c1c(=O)n(C)c(=O)n2C	E coli RNAP 55.3
COC(=O)c1ccc(C(NC(=O)OCc2ccccc2)/C(I)=C/[C@@H](C)C(=O)NCc2cc(C)n(C)n2)cc1 (stereo partly specified)	none (no result: WNV protease inh, FXIIa inh mix, E coli RNAP, MMP-13 inhibitor, FXIa mix inh)
O=C1c2cnccc2CN1Cc1ccccc1	none (no result: WNV protease inh, FXIIa inh mix, E coli RNAP, MMP-13 inhibitor, FXIa mix inh)
COc1cc(C)nc(N2CCCC(C(=O)Nc3cccc(Cl)c3C)C2)n1 (stereo unspecified)	FXIa mix inh 21.2
CCOc1ccc(-c2nnn(CC(=O)c3ccc4c(c3)OCCO4)n2)cc1	none
CCOC(=O)N1CCN(C2=CC(=O)OC23CCCCC3)CC1	WNV protease inh -5.16 (no result: E coli RNAP)
Cn1c(SCC(=O)NCc2ccc3c(c2)OCO3)nnc1C1COc2ccccc2O1 (stereo unspecified)	none
COc1ccc(-c2nnn(CC(=O)c3ccc4c(c3)OCCO4)n2)cc1OC	FXIa mix inh 20.3
COc1ccc(-c2nnc3n2N=C(C)CS3)cc1	none (no result: WNV protease inh, FXIIa inh mix, E coli RNAP, MMP-13 inhibitor, FXIa mix inh)
Cc1cc(C)c(Cc2c(C)nc3c(C(=O)NCc4ccco4)cnn3c2C)c(C)c1	none (no result: WNV protease inh, FXIIa inh mix, E coli RNAP, MMP-13 inhibitor, FXIa mix inh)
COc1cc(C)nc(Oc2ccc(OCCOc3ccc(C)cc3)nn2)n1	WNV protease inh -8.5 (no result: FXIIa inh mix, FXIa mix inh)
COc1ccccc1N1C(=O)C2C3C=CC(C3)C2C1=O (stereo unspecified)	FXIIa inh mix 20.6
COc1cc(-n2nc(C)c3c2OC(N)=C(C#N)C3c2ccccc2)c(Cl)c(Br)c1O (stereo unspecified)	MMP-13 inhibitor 16.0
Cc1cc(=O)oc(C)c1C(=O)NCCCN1CCN(c2ccccc2F)CC1	FXIa mix inh 37.1
Cc1nonc1OCC(C)(COc1nonc1C)NC(=O)c1ccccc1	none (no result: WNV protease inh, FXIIa inh mix, E coli RNAP, MMP-13 inhibitor, FXIa mix inh)
